Measured values: PubChem BioAssay
Where “and” joins values, the source holds several entries; their conditions need not be identical. Equal values may be shown once. Calls of active or inactive are those of the source.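 The calls were made as follows, unless noted: active = z-score of at least 1.8 in each of two replicates, scored against plate mean and spread of sample wells; inactive = the rest.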

Experiments:
[1] = liver-stage malaria parasite growth inhibition, primary screen, cell-based, HepG2, luciferase luminescence, HepG2 viability (AID 624349; in the data active = parasite load remaining mostly below about 12%, no sharp cut-off; inactive = mostly above about 10%;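 also: 100% = mean of DMSO negative control wells on the same plate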); conditions: P. berghei liver stage in HepG2, luciferase luminescence, concentration not given here; parasite load remaining: stronger effect = lower value; viability: measured here: HepG2 viability without parasites
[2] = stimulators of nuclear beta-catenin in C2C12, primary screen, imaging, WNT3A-conditioned medium, mouse C2C12, NPC library (AID 1117326; in the data active = nuclear beta-catenin stimulation mostly above about 4.2%, no sharp cut-off; inactive = mostly below about 10%); conditions: stronger effect = higher value
[3] = stimulators of insulin release from INS-1E, primary screen, cell-based, 5 mM glucose, NPC library (AID 1117329;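 active = compound raises insulin release from rat beta cells at 5 mM glucose, no numeric limit stated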); conditions: rat INS-1E insulin secretion, at 10 µM, stronger effect = higher value
[4] = growth inhibition of GSK3B-pretreated HCT116 cells – cell-based, CellTiter-Glo, 0.2 to 20 µM (AID 1117336;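 active = compounds lowering colon cancer cell viability after pretreatment blocking the GSK3B kinase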); conditions: HCT116 viability after GSK3B inhibitor, at 20 µM, stronger effect = higher value
[5] = inhibition of endothelial tube formation, primary screen, imaging, VEGF stimulated, CD31 staining, tube area, NPC library (AID 1117340;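 active = compound that reduces growth-factor-driven endothelial tube area in a mixed cell culture, no cutoff stated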); conditions: VEGF-stimulated ADSC/ECFC co-culture, at 10 µM, stronger effect = higher value
[6] = glucagon-like peptide 1 release enhancers, primary assay, NCI-H716 cell line, NPC library (AID 1117341;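 active = compound raises GLP1 secretion from the human gut endocrine cells, with no numeric limit stated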); conditions: NCI-H716 cells, at 10 µM, stronger effect = higher value
[7] = HCT116 colon cancer cell growth inhibition, primary screen, CellTiter-Glo luminescence, NPC library (AID 1117342;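 active = compounds that lower survival of HCT116 colon cancer cells in the luminescence readout, no numeric limit stated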); conditions: at 20 µM (top of the series)
[8] = CellTiter-Glo luminescent readout of SW480 viability loss, NPC library primary (AID 1117343;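 active = compounds that lower viability of the colon cancer cells in the luminescence readout, with no numeric limit stated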); conditions: CellTiter-Glo luminescence; at 20 µM (top of the series)
[9] = decreased DLD-1 cellular survival, CellTiter-Glo luminescent readout, NPC compound collection, primary HTS (AID 1117346;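 active = compounds that lower survival of DLD-1 colon cancer cells in the luminescence readout, no cutoff given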); conditions: DLD-1 viability, CellTiter-Glo luminescence; at 20 µM (top of the series)
[10] = system: Aerobactin synthetase IucA (Klebsiella pneumoniae, hypervirulent); assay: IucA enzyme inhibition, biochemical, LOPAC library, absorbance readout (AID 1346212; call rule not given here;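 also: 100% = no compound wells and 0% = no enzyme wells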); conditions: IucA enzyme assay, absorbance (OD) readout; stronger effect = lower value;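 tested at 8 µM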
[11] = survival rescue of mitochondrial mutant cells in low glucose, primary screen, MELAS cybrids, Rieske KO mouse fibroblasts, CellTiter-Glo (AID 1508586;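 active = mean z-score across replicates of 1.96 or higher in either the MELAS or the Rieske mutant cell line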;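 also: z relative to plate mean and SD of compound and empty wells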)
[12] = viability rescue of complex I mutant cybrids, primary screen, cell-based, galactose medium, ATP luminescence (AID 1645843); conditions: complex I mutant cybrid cells, 72 h, stronger effect = higher value;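 also: positive z means more ATP and so rescue of galactose-driven cybrid death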
[13] = sensitizers of A549 cells to miR-34 induction, primary screen, imaging, A549 dox-inducible miR-34, nuclei and caspase counts (AID 1347080;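 active = compounds whose cell count with miR-34 switched on is under 0.7 times the count with it off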); conditions: A549 miR-34 inducible, Hoechst nuclei count, 48 h
[14] = system: Aerobactin synthetase IucA (Klebsiella pneumoniae hvKP1); assay: Biochemical IucA enzyme inhibition primary screen of the Spectrum library (AID 1346200; call rule not given here;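 also: 100% = wells without compound and 0% = wells lacking enzyme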); conditions: malachite green pyrophosphate, A620, at 8 µM, stronger effect = lower value
[15] = biological target: NAD(+) hydrolase SARM1 (Homo sapiens) (UniProt Q6SZW1); assay: SARM1 TIR NADase inhibitors, cell lysate, NAD-Glo luminescence (AID 1508614;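 active = compound whose remaining NAD level is above about 45 nM, limit read from the data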;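 also: higher remaining NAD means stronger inhibition of SARM1 NADase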); conditions: SAM-TIR HEK293T lysate NADase, at 1 µM, stronger effect = higher value
[16] = hESC survival regulators, cell-based (AID 493140; call rule not given here;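 also: cells exposed to compounds for four days before counting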); conditions: human embryonic stem cell survival screen; stronger effect = higher value
[17] = biological target: Mitogen-activated protein kinase 7 (Homo sapiens) (UniProt Q13164); assay: ERK5 transactivation activators in reporter cells, primary screen, cell-based, HTS (AID 1508626;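 active = luciferase signal above three times the same-plate solvent-only control wells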;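 also: luciferase driven by Gal4-ERK5 fusion binding five Gal4 sites before minimal TATA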); conditions: HeLa Gal4-ERK5 transactivation, 18 h, at 5 µM, stronger effect = higher value
[18] = MELAS cybrid survival, CellTiter-Glo 48 h, stronger effect = higher value
[19] = Rieske KO mouse fibroblast survival, CellTiter-Glo 72 h
[20] = measured here: relative caspase fold change +Dox/-Dox
[21] = measured here: total cells with miR-34 induction, stronger effect = lower value
[22] = measured here: total cells without miR-34 induction

Sequence of NAD(+) hydrolase SARM1 (Homo sapiens) (Q6SZW1 whole entry, looked up): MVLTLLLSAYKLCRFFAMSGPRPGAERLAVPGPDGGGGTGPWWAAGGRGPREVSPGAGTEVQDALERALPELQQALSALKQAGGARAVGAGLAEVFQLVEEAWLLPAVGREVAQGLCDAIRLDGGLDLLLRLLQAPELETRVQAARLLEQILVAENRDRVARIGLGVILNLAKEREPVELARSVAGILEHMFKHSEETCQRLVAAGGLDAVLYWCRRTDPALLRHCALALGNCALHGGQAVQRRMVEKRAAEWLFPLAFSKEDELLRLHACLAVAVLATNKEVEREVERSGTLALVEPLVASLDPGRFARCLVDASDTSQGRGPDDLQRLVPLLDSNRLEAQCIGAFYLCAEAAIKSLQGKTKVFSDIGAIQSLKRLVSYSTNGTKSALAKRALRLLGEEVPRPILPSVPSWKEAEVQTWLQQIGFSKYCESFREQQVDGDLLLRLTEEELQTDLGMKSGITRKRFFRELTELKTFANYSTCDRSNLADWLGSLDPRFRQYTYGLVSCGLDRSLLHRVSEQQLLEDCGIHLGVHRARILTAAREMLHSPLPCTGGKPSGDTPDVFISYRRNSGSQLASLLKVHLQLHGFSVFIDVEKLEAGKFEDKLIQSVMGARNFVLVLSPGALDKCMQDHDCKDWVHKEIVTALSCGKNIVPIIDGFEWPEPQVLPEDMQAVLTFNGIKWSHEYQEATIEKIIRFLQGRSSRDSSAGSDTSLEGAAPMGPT
Sequence of Mitogen-activated protein kinase 7 (Homo sapiens) (Q13164 whole entry, looked up, the tested form may be a part): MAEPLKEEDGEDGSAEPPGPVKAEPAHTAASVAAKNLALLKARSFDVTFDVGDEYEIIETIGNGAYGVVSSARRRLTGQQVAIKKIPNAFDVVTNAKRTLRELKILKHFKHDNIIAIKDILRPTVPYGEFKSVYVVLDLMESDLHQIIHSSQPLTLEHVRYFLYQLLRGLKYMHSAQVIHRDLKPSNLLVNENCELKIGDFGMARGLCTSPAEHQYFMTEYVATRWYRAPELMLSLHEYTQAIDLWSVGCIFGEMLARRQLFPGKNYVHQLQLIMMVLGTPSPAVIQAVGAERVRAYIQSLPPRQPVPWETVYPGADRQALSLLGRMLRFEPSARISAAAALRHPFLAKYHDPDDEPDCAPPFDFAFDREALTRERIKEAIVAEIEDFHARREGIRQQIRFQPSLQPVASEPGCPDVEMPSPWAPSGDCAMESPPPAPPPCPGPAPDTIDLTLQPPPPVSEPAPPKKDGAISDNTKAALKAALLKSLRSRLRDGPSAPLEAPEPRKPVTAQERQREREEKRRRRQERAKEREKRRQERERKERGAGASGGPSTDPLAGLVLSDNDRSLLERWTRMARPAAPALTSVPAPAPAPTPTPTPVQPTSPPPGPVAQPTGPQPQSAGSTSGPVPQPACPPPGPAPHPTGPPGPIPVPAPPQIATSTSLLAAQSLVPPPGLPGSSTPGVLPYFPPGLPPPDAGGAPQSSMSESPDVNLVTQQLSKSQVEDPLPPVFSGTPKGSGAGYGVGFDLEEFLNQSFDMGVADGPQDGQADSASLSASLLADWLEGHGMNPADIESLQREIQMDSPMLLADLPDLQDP

c1ccc(C2CC2)c(OCC2=NCCN2)c1
-0.25: z-score [11, 19]
0.6%: nuclear beta-catenin stimulation ([2]; stimulation, at 2 µM)
inactive: parasite load remaining [1] 45.2% | nuclear beta-catenin stimulation ([2]; at 10 µM) 1.3% | insulin secretion stimulation [3] -0.5% | viability decrease [4] -54.5% | tube area decrease [5] -3.7% | GLP1 secretion stimulation [6] 10.4% | inhibition of viability [7] 5.23% | viability decrease (inhibition) [8] 7% | viability decrease (inhibition) [9] -2.1% | remaining activity [10] 98% | z-score [11, 18] -0.68 | z-score [12] -0.075 and 0.06 and 0.195
96.5%: viability [1]

COC[C@@H](NC(C)=O)C(=O)NCc1ccccc1
-0.7%: nuclear beta-catenin stimulation ([2]; stimulation, at 2 µM)
inactive: nuclear beta-catenin stimulation ([2]; at 10 µM) 0.6% | insulin secretion stimulation [3] -0.4% | viability decrease [4] -7.9% | tube area decrease [5] -1.1% | GLP1 secretion stimulation [6] -0.8% | inhibition of viability [7] 1.2% | viability decrease (inhibition) [8] -1% | viability decrease (inhibition) [9] 9.6%

C#C[C@]1(O)C=C[C@H]2[C@@H]3CCC4=CC(=O)CC[C@@H]4[C@H]3CC[C@@]21CC
-1%: nuclear beta-catenin stimulation ([2]; stimulation, at 2 µM)
inactive: nuclear beta-catenin stimulation ([2]; at 10 µM) 0.9% | insulin secretion stimulation [3] -0.7% | viability decrease [4] 7.4% | tube area decrease [5] -2.3% | GLP1 secretion stimulation [6] 3.4% | inhibition of viability [7] 32.2% | viability decrease (inhibition) [8] -18.5% | viability decrease (inhibition) [9] -11.8%

CCCC[N+]1(C)[C@@H]2CC(OC(=O)[C@H](CO)c3ccccc3)C[C@H]1[C@@H]1O[C@@H]12 (stereo partly drawn)
-0.2%: nuclear beta-catenin stimulation ([2]; stimulation, at 2 µM)
0.894: fold change [13, 20]
-0.588 and -0.226: z-score [11, 19]
9520: cell count [13, 21]
61.5%: viability [1]
inactive: parasite load remaining [1] 35.4% | nuclear beta-catenin stimulation ([2]; at 10 µM) 1.5% | insulin secretion stimulation [3] 0.85% | viability decrease [4] 11.7% | tube area decrease [5] -20.3% | GLP1 secretion stimulation [6] 0.9% | inhibition of viability [7] 3.4% | viability decrease (inhibition) [8] -15.4% | viability decrease (inhibition) [9] -1.4% | fold change ([13]; stronger effect = lower value) 0.89 | z-score [11, 18] -0.818 and -0.303 | z-score [12] 0.285
10700: cell count [13, 22]

O=C(NC(=O)c1c(F)cccc1F)Nc1cc(Cl)c(OC(F)(F)C(F)C(F)(F)F)cc1Cl (stereo not drawn)
inactive: nuclear beta-catenin stimulation ([2]; at 10 µM) 2.8% | insulin secretion stimulation [3] 3.3% | viability decrease [4] 3.9% | tube area decrease [5] 19.4% | GLP1 secretion stimulation [6] 2.3% | inhibition of viability [7] 35% | viability decrease (inhibition) [8] 19.8% | viability decrease (inhibition) [9] 16.2% | activity remaining [14] 94.5% | fold change ([13]; stronger effect = lower value) 1.06 | remaining NAD [15] 10 nM
6820: cell count [13, 22]
1.2%: nuclear beta-catenin stimulation ([2]; stimulation, at 2 µM)
7240: cell count [13, 21]
0.7: fold change [13, 20]

Fc1ccc(C(OCCN2CCN(CCCc3ccccc3)CC2)c2ccc(F)cc2)cc1
74.4% and 71%: viability [1]
active: viability decrease [4] 118% | inhibition of viability [7] 124% | viability decrease (inhibition) [8] 159% | viability decrease (inhibition) [9] 102%
inactive: survival [16] 2.08 | parasite load remaining [1] 40.3% and 56% | nuclear beta-catenin stimulation ([2]; at 10 µM) 21.5% | insulin secretion stimulation [3] 4.65% | tube area decrease [5] 30.2% | GLP1 secretion stimulation [6] 7.4% | remaining activity [10] 111% | fold change ([13]; stronger effect = lower value) 1.71 and 1.06 and 1.14 | z-score [11, 18] -0.775 | z-score [12] -1.03 and -1.23
-0.6%: nuclear beta-catenin stimulation ([2]; stimulation, at 2 µM)
0.907 and 1.17 and 0.595: fold change [13, 20]
1020 and 3730 and 1770: cell count [13, 22]
1750 and 3970 and 2030: cell count [13, 21]
0.399: z-score [11, 19]

FC(F)(F)c1cccc(C2=CCN(CCc3ccc4ccccc4c3)CC2)c1
8830: cell count [13, 22]
-1.5%: nuclear beta-catenin stimulation ([2]; stimulation, at 2 µM)
8420: cell count [13, 21]
1.47: fold change [13, 20]
inactive: nuclear beta-catenin stimulation ([2]; at 10 µM) -0.7% | insulin secretion stimulation [3] 0.45% | viability decrease [4] 40.2% | tube area decrease [5] -6.6% | GLP1 secretion stimulation [6] 3.7% | inhibition of viability [7] 42.1% | viability decrease (inhibition) [9] 17.3% | fold change ([13]; stronger effect = lower value, cell number ratio, induced over uninduced) 0.954 | z-score [12] -0.615
active: viability decrease (inhibition) [8] 53.5%

NCC1(CC(=O)O)CCCCC1
103% and 169%: viability [1]
2.1%: nuclear beta-catenin stimulation ([2]; stimulation, at 2 µM)
inactive: survival [16] 2.25 | parasite load remaining [1] 131% and 58.8% | nuclear beta-catenin stimulation ([2]; at 10 µM) 1% | insulin secretion stimulation [3] -1.1% | viability decrease [4] -8.75% | tube area decrease [5] 20.1% | GLP1 secretion stimulation [6] -1.7% | inhibition of viability [7] -3.4% | viability decrease (inhibition) [8] -3.2% | viability decrease (inhibition) [9] -8.35% | remaining activity [10] 98.6% | z-score [11, 18] 0.467 and -0.335 | remaining NAD [15] 10 nM | luciferase signal [17] 76 AU | z-score [12] 0.26 and 0.88
-0.399 and 0.119: z-score [11, 19]
